Compound activity (PubChem BioAssay)
The list is not random: actives were taken first. Their share in the collection is about 11%.
HPGD block: blocks human HPGD enzyme activity; P15428; purified HPGD, NADH fluorescence kinetic, PGE2 substrate; Potency, µM, for the others: at the highest dose activity change, negative = inhibition, actives largely listed as inhibitors; 4.3% of 150,000 active; AID 894; further: potency means the concentration at half of the fitted maximal effect
Target sequence (P15428 whole entry, looked up): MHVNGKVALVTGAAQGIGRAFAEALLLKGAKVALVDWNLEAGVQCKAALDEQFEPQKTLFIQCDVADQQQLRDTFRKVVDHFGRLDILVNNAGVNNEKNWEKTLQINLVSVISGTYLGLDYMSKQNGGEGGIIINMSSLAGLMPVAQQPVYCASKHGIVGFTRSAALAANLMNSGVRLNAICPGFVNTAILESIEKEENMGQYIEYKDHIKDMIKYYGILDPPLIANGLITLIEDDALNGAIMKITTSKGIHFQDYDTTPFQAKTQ
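NADH formation kinetics: reaction with 30 uM PGE2 and 1 mM NAD+ (final), 20 nM enzyme, Tris-HCl pH 8 with Tween 20, after 15 min compound preincubation at room temperature. Fluorescence change, last versus first of five reads.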
PNC inhibitor: blocks assembly of the perinucleolar compartment | PC3M PTB-GFP, PNC prevalence imaging, 16 h; active compounds read low | 3.1% of 140,000 active | activity change (PNC), negative = inhibition, % at 10 µM;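 active means readout at or below -70, meaning at least 70% loss of cells showing the perinucleolar compartment, a nuclear body marking cancer cells; inconclusive means readout between -30 and a set limit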;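 further: plate controls were DMSO wells for no effect and camptothecin positive control wells for full effect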
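PC3M cells stably expressing PTB-GFP, 750–1000 cells/well, treated 16 h at 37 °C with compound (23 nl of library stock), in duplicate. After paraformaldehyde fixation and Hoechst stain, imaged at 20x; PNC prevalence scored by image analysis.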
ALDH1A1 inh: ALDH1A1 (human) enzyme inhibition; P00352; Purified ALDH1A1, NADH fluorescence, propionaldehyde substrate; Potency, µM (series often up to 75.3 µM), for inactives: at the top dose activity, negative = inhibition, hits mostly inhibitors; 7.3% of 220,000 active; AID 1030;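 further: potency means the concentration at half of the fitted maximal effect; plate controls were no enzyme wells and a reference inhibitor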
The depositor's hits bear a star; ? = inconclusive; nt = no result shown; [ ] = another dose, or the depositor's remark. Unless noted, the call rests on the fitted dose curve; in most records, active means well fitted inhibition curve with a large enough effect (not every such curve was filed as active); inconclusive means small, poorly fitted or top-dose-only effect, or another doubt; inactive means no such curve, though single readings can be large or run the other way. Unless noted, on the % scale 0 is the no-effect control and ±100 the full control effect.

SMILES	HPGD block	PNC inhibitor	ALDH1A1 inh
C/C(CCc1ccccc1)=N\NC(=O)C(=O)Nc1cccc(Cl)c1	nt	nt	-1.4%
COCCN1C(=O)c2ccc(C(=O)Nc3nccs3)cc2C1=O	-9.5%	-111.0*	?
Cc1cc(S(=O)(=O)N(Cc2ccc3c(c2)OCO3)CC2CCCO2)ccc1-n1cnnn1 (stereo not given)	-10.0%	43.1	?
CCN(CC)c1ccc2cc(C(N)=O)c(=O)oc2c1	?	-104.6*	?
Cc1ccc2[nH]c(O)c(N=O)c2c1	nt	nt	31.6µM*
CC1=N/C(=C\c2ccc([N+](=O)[O-])cc2)C(=O)N1c1cc(Cl)ccc1C	-21.4%	70.6	11.2µM*
C=CCO/N=C(/C)c1ccc(Oc2cnccn2)cc1	nt	nt	7.6%
COc1ccc(CNC(=O)CCc2nc(-c3ccccc3F)no2)c(OC)c1	-10.3%	-7.2	10µM*
CCCCn1c(CN2CCN(C(=O)c3ccco3)CC2)nc2c1c(=O)n(C)c(=O)n2C	-7.2%	-1.5	22.4µM*
Cc1c(NS(=O)(=O)c2ccc(C(=O)NCc3ccccc3)cc2)c(=O)n(-c2ccccc2)n1C	nt	nt	-4.4%
CN1CCCN([C@@H](c2ccccc2)c2ccc(Cl)cc2)CC1	2.2%	nt	10.9%[20.9 µM]
Cc1ccc(N2C(=O)CC(Sc3nc(-c4ccccc4)c4cc(Cl)ccc4n3)C2=O)c(C)c1 (stereo not given)	?	31.2	-1.5%
COC(=O)c1ccc2c(=O)n(CC3CCCO3)c(SCC(=O)Nc3ccccc3OC)nc2c1 (stereo not given)	-12.3%	?	14.1µM*
COc1ccc(NC(=O)CCC(=O)N(Cc2ccc(OC)c(OC)c2)c2nccs2)c(OC)c1	nt	nt	-4.1%
C/C(=N\N=C(N)N)c1ccc(Cl)c(Cl)c1	nt	nt	0.1%
COc1ccc(NC(=S)c2ccncc2)cc1	-4.8%	-21.7	-0.8%
O=C(COc1ccccc1-c1ccccc1)N/N=C/c1ccc2ccccc2c1	-28.6%	-116.4*	-5.3%
CN(C)c1cccc2c(C=C(C#N)C#N)ccc(N(C)C)c12	-13.5%	15.4	?
COCCNc1cc(-c2ccccc2CN(C)C)ncn1	-27.4%	nt	-11.3%
COc1ccc(OC)c(C2CC(=O)N3CN(c4cccc(Cl)c4)CSC3=C2C#N)c1 (stereo not given)	-20.2%	13.1	35.5µM*
CN(C)CCCCCNCCCNC(=O)/C=N\O	-0.1%	?	4.5%
Fc1ccc(N2CN(Cc3cccnc3)CNC2=S)cc1	nt	nt	4.0%
COc1ccc(-c2nnc(SCC(=O)NNC(=O)c3ccc(C)cc3)o2)cc1	-0.7%	-16.9	6.9%
Cc1ccc(NC(=O)c2cc(N3C(=O)C4CC=CCC4C3=O)ccc2N2CCOCC2)cc1Cl (stereo not given)	-28.1%	?	28.2µM*
O=C(N/N=C/c1cccc([N+](=O)[O-])c1)C1CC1c1ccccc1 (stereo not given)	nt	36.4	-3.9%
SMILES	HPGD block	PNC inhibitor	ALDH1A1 inh
CCCn1c(CN2CCN(C(=O)c3ccco3)CC2)nc2c1c(=O)n(C)c(=O)n2C	-5.9%	-12.1	-7.0%
CC1CCN(C(=O)C2CCC(CNS(=O)(=O)c3cccc4cccnc34)CC2)CC1 (stereo not given)	0.891µM*	?	?
Cc1ccc(C2(O)CN(c3ccccc3)C3=[N+]2CCS3)cc1 (stereo not given)	0.2%	12.1	0.5%
CC(=O)NC(CC(=O)NC12CC3CC(CC(C3)C1)C2)c1ccccc1 (stereo not given)	-4.7%	-24.2	4.2%
COc1cc(Cl)c(C)cc1NC(=S)NN	nt	nt	11.2µM*
O=C1OC(N2CCN(C/C=C/c3ccccc3)CC2)c2ccccc21 (stereo not given)	-2.6%	-85.8*	-1.7%
COC(CNC(=O)c1cc(C(=O)c2c(-c3c(Cl)cccc3Cl)noc2C)c[nH]1)OC	-21.9%	-2.8	10µM*
Nc1ccc(C(=O)OCC(=O)Nc2cc([N+](=O)[O-])ccc2F)cc1	-6.9%	-13.7	10.2%
O=C(COC(=O)c1ccc([N+](=O)[O-])s1)NCc1ccc(F)cc1	-1.5%	-1.9	7.08µM*
Cc1c(C)c2c(c(C)c1O)CCC(C)(COc1ccc(Cc3sc(=O)[nH]c3O)cc1)O2 (stereo not given)	-7.9%	nt	8.2%
O=C(CCn1cnnn1)Nc1ccc(F)cc1	nt	nt	5.6%
O=CN1CCN(C2CC(=O)N(c3ccc(Br)cc3)C2=O)CC1 (stereo not given)	-9.1%	-86.4*	?
O=C(C(Cc1ccccc1)n1cccc1)N1CCN(c2ccccc2)CC1 (stereo not given)	-11.1%	-4.1	-7.7%
O=C(COc1ccccc1)NC(=S)Nc1ccc(Br)cn1	nt	nt	7.5%
NC(=O)N/N=C1\CC[C@H](O)C[C@@H]1CC(=O)O	-3.4%	nt	16.7%[13.5 µM]
CCOCCSc1nc2c(c(=O)[nH]c(=O)n2C)n1CCCc1ccccc1	-17.4%	-25.4	-2.2%
COc1ccc(/C=C2\N=C(c3c(-c4ccccc4)noc3C)OC2=O)cc1OC	0.0%	6.8	7.0%
O=C(O)C1OC(O)C(O)C(O)C1O (stereo not given)	1.8%	nt	10.2%
CCC1=NN2C(=N)/C(=C/c3c(C)nn(-c4ccccc4)c3Cl)C(=O)N=C2S1	-19.0%	2.5	4.1%
Cc1cnc(CNc2nc(-c3c(C)noc3C)nc3ccccc23)cn1	nt	nt	0.0%
Cc1cc(C)c2nc(N3CCC(C(=O)N4CCN(C(=O)c5ccco5)CC4)CC3)sc2c1	-14.3%	7.2	12.6µM*
NNc1nc(-c2ccccc2)cc(-c2ccccc2)n1	nt	nt	0.0%
N[C@H](CO)C(=O)NCC(=O)O	-2.9%	nt	-4.8%[13.5 µM]
NC(=O)c1cc2ccccc2o/c1=N\NC(=O)c1ccco1	-10.4%	-119.3*	-0.8%
COc1ccc(-c2nn(CCC(=O)O)cc2/C=C/C(=O)O)cc1[N+](=O)[O-]	-25.0%	-15.2	-5.7%
SMILES	HPGD block	PNC inhibitor	ALDH1A1 inh
COc1ncc2nc(-c3cc(F)cc(F)c3)c(=O)n(C[C@H]3CCCO3)c2n1	-11.9%	nt	-3.5%
COc1ccc(-c2cnnc(N/N=C/c3ccc(O)c(OC)c3)n2)cc1	-8.4%	50.9	3.4%
COCC(=O)N1CCC[C@@]2(CCN(Cc3ccc(C#N)cc3)C2)C1	-5.0%	nt	-7.7%
O=C(c1ccco1)N1CCN(C(c2ccccc2Cl)c2nnnn2Cc2ccco2)CC1 (stereo not given)	-5.9%	13.8	11.2µM*
CCCCN(C)C(=O)c1nc2ccccn2c1CN1CCN(c2ccccn2)CC1	nt	nt	-0.8%
Cc1cc(Cl)c(S(=O)(=O)Nc2ccon2)cc1OCC(=O)NC1CCCCC1	1.6%	?	16.9%
Oc1ccc(/C=N/N2CCOCC2)c(O)c1O	nt	nt	7.08µM*
Cc1cc2c(=O)[nH]cnc2s1	-12.0%	6.9	3.8%
CCOc1ccc(C(=O)NC(=S)Nc2ccccc2N2CCCCC2)cc1[N+](=O)[O-]	-19.0%	28.2	?
O=C(CSc1nccc(=O)[nH]1)NCc1ccc(Cl)cc1	nt	nt	7.4%
C[C@@H]1C=CCC(=O)OC[C@H](C)C(=O)OC[C@H]2O[C@H]1C=C[C@H]2O	nt	nt	-12.3%[13.5 µM]
CC1=CC(C)(C)N2C(=O)C(=O)c3cc(OC(=O)c4ccco4)cc1c32	nt	nt	0.631µM*
Cc1ccccc1NC(=O)C1c2cccc[n+]2CC(=O)N1c1c(C)cccc1C (stereo not given)	-22.0%	?	11.2µM*
O=C(NCc1ccccn1)c1cccc([N+](=O)[O-])c1	-9.5%	23.0	2.5%
COc1cc(NC(=O)c2ccccc2Cl)c(OC)cc1NC(=O)CN1CCOCC1	-7.5%	-89.9*	-8.2%
CO[C@]1(NC(=O)[C@H](C(=O)O)c2ccc(O)cc2)C(=O)N2C(C(=O)O)=C(CSc3nnnn3C)CO[C@H]21	-7.4%	nt	-4.5%[20.9 µM]
CN(C)Cc1cc(C(C)(C)C)cc(CNC2CCCCC2)c1O	-9.0%	nt	1.3%[13.5 µM]
